Some test systems named below: SR leukemia; RPMI-8226 leukemia; OVCAR-8 ovarian; OVCAR-5 ovarian; OVCAR-4 ovarian; SK-OV-3 ovarian; IGROV1 ovarian; OVCAR-3 ovarian; HS 578T breast; NCI/ADR-RES ovarian.
Holding throughout (experiment): NCI-60 one-dose screen, 48 h (100 = growth as untreated, 0 = no growth, -100 = all killed)
Conditions in all cases: 10 µM unless noted

The panel holds about 83,000 compounds, 20% with a hit somewhere; the sample as a whole holds those more often.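 How to read the values: 0–100, growth inhibition (40 = 60% inhibited); 0, no net growth; -100 to 0, cell death (-40 = 40% of starting cells died; -100 = all dead).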 Values without a mark were called inactive. The source made the active and inactive calls. Rule for the calls: active = growth percent below 10; inactive = the rest.

`COc1ccc(Cc2cc(-c3ccccc3)nn(Cc3ccccc3)c2=O)cc1OC`: the growth is 40.2% in the assay with SR leukemia; 15.2% in the assay on RPMI-8226 leukemia; 32.3% in the assay with OVCAR-8 ovarian; 68.3% in the assay with OVCAR-5 ovarian; 32.5% in the assay on OVCAR-4 ovarian; 74.1% in the assay on SK-OV-3 ovarian. Besides, the growth is 47% in the assay on IGROV1 ovarian, 47.6% in the assay on OVCAR-3 ovarian, 66.6% with HS 578T breast and 30.2% in the assay with NCI/ADR-RES ovarian.

As for `O=C(CSc1nc2ccc([N+](=O)[O-])cc2[nH]1)Nc1cccc(C(F)(F)F)c1`, the growth in the assay with SR leukemia was 14.5%; in the assay with RPMI-8226 leukemia it was -11.8% (active); in the assay on OVCAR-8 ovarian it was 13.8%; in the assay on OVCAR-5 ovarian, 63.5%; in the assay with OVCAR-4 ovarian, 12%; in the assay on SK-OV-3 ovarian, 27.1%. The growth was 41% in the assay on IGROV1 ovarian, 20.7% in the assay with OVCAR-3 ovarian, 24.8% with HS 578T breast and 21.9% in the assay with NCI/ADR-RES ovarian.

With `Cc1cccc2c1NC(=O)C2(c1ccc(O)cc1)c1ccc(O)cc1`, the growth is 89% with SR leukemia; 80.9% with RPMI-8226 leukemia; 4.88% (active) in the assay with OVCAR-8 ovarian; 75.9% in the assay on OVCAR-5 ovarian; -16% (active) with OVCAR-4 ovarian; 89.5% in the assay on SK-OV-3 ovarian. Besides, the growth in the assay on IGROV1 ovarian was 45.7%; in the assay with OVCAR-3 ovarian, 25.6%; in the assay on HS 578T breast, -5.53% (active); in the assay on NCI/ADR-RES ovarian, 11%.

On to `COC(=O)c1c2c(c(C)[n+]([O-])c1C)C(=O)C=C(NCc1ccc(OC)cc1)C2=O`, for which the growth in the assay with SR leukemia was -0.642% (active); in the assay on RPMI-8226 leukemia it was -16.5% (active); with OVCAR-8 ovarian, 1.17% (active); with OVCAR-5 ovarian it was -54.6% (active); in the assay on OVCAR-4 ovarian, -98.5% (active); with SK-OV-3 ovarian it was 8.27% (active). Further, the growth with IGROV1 ovarian is -61.5% (active); in the assay with OVCAR-3 ovarian, -40.5% (active); in the assay on HS 578T breast, -10.2% (active); in the assay on NCI/ADR-RES ovarian, -7.81% (active).

Take `COC(=O)/C(CCC=C(C)C)=C1\[C@@H](OC(C)=O)C[C@@]2(C)[C@H]1C[C@@H](O)[C@H]1[C@@]3(C)CC[C@H](NCCN)[C@@H](C)[C@@H]3CC[C@@]12C`: the growth in the assay on SR leukemia is -17.8% (active); in the assay with RPMI-8226 leukemia, 70%; with OVCAR-8 ovarian it was 86.3%; in the assay with OVCAR-5 ovarian it was 104%; in the assay on OVCAR-4 ovarian it was 90.2%; in the assay with SK-OV-3 ovarian it was 93.6%. The growth in the assay on IGROV1 ovarian is 86.6%; in the assay on OVCAR-3 ovarian, 83.8%; in the assay with HS 578T breast, 77.9%; with NCI/ADR-RES ovarian it was 93.4%.

Turning to `COc1ccc2c(c1)[n+]([O-])c(C(=O)/C=C/C=C(\Cl)c1cc(OC)c(OC)c(OC)c1)c(C)[n+]2[O-]`, the growth with SR leukemia is 89.5%; in the assay on RPMI-8226 leukemia, 109%; in the assay with OVCAR-8 ovarian it was 43.7%; in the assay with OVCAR-5 ovarian, 104%; in the assay with OVCAR-4 ovarian, 108%; with SK-OV-3 ovarian, 38%. The growth is 64.6% in the assay with IGROV1 ovarian, 93% in the assay on OVCAR-3 ovarian, 68% in the assay with HS 578T breast and 91% in the assay with NCI/ADR-RES ovarian.

For the molecule `CCOC(=O)c1c(C)nc2c(c1N)CC(=O)N2Cc1cc(F)cc(Cl)c1`, the growth in the assay with SR leukemia is 75.3%; with RPMI-8226 leukemia, 71.7%; with OVCAR-8 ovarian it was 95.9%; in the assay on OVCAR-5 ovarian, 97.5%; in the assay on OVCAR-4 ovarian it was 67.5%; in the assay with SK-OV-3 ovarian, 115%. Also, the growth with IGROV1 ovarian was 102%; in the assay on OVCAR-3 ovarian, 93.8%; in the assay on HS 578T breast, 108%; in the assay with NCI/ADR-RES ovarian it was 81.2%.

Take `NC(=O)c1c(NC(=O)c2ccccc2)sc2c1CCC(=O)C2`: the growth was 7.6% (active) in the assay on SR leukemia; -10.3% (active) in the assay with RPMI-8226 leukemia; 17.2% in the assay on OVCAR-8 ovarian; 20.3% in the assay with OVCAR-5 ovarian; -5.57% (active) with OVCAR-4 ovarian; 50.9% with SK-OV-3 ovarian. The growth in the assay with IGROV1 ovarian is 27.1%; in the assay with OVCAR-3 ovarian, 7.93% (active); in the assay with HS 578T breast, 24.5%; with NCI/ADR-RES ovarian it was 7.2% (active).

With `COc1ccccc1Nc1nc2c(s1)C1=CC[C@H]3[C@@H]4CC[C@H]([C@H](C)CCCC(C)C)[C@@]4(C)CC[C@@H]3[C@@]1(C)CC2`, the growth in the assay with SR leukemia is 108%; in the assay with RPMI-8226 leukemia, 111%; with OVCAR-8 ovarian, 103%; in the assay with OVCAR-5 ovarian it was 106%; in the assay with OVCAR-4 ovarian, 99.8%; with SK-OV-3 ovarian, 101%. Further, the growth was 99.2% in the assay on IGROV1 ovarian, 103% in the assay on OVCAR-3 ovarian, 105% in the assay on HS 578T breast and 96.1% in the assay with NCI/ADR-RES ovarian.

For the molecule `COc1cc(CNS(=O)(=O)c2ccc(C)cc2)ccc1OCc1cn(-c2ccc(Br)cc2)nn1`, the growth in the assay with SR leukemia was 100%; in the assay on RPMI-8226 leukemia, 87.2%; in the assay on OVCAR-8 ovarian it was 102%; in the assay on OVCAR-5 ovarian it was 108%; in the assay with OVCAR-4 ovarian, 97.3%; with SK-OV-3 ovarian, 75.3%. The growth in the assay on IGROV1 ovarian is 103%; in the assay on OVCAR-3 ovarian, 112%; in the assay on HS 578T breast, 95.6%; in the assay on NCI/ADR-RES ovarian, 104%.

Consider `COC(=O)c1c2c(c(C)[n+]([O-])c1C)C(=O)C(NCc1ccc(Cl)cc1)=CC2=O`, for which the growth in the assay with SR leukemia is 48.6%; in the assay with RPMI-8226 leukemia, 69.8%; in the assay on OVCAR-8 ovarian, 33.1%; with OVCAR-5 ovarian, 97.3%; in the assay on OVCAR-4 ovarian it was 36.6%; in the assay on SK-OV-3 ovarian, 95.8%. Also, the growth was 61.2% in the assay on IGROV1 ovarian, -7.64% (active) in the assay with OVCAR-3 ovarian, 92.2% with HS 578T breast and 54.8% in the assay on NCI/ADR-RES ovarian.

`CCN(CC)C(=S)SC(SC(=S)N(CC)CC)C(=O)c1nnn(-c2ccc([N+](=O)[O-])cc2)c1C`: the growth in the assay with SR leukemia was 55.3%; with RPMI-8226 leukemia it was 90.8%; in the assay with OVCAR-8 ovarian it was 101%; in the assay with OVCAR-5 ovarian, 106%; with OVCAR-4 ovarian, 104%; in the assay on SK-OV-3 ovarian it was 112%. Besides, the growth was 71.2% in the assay on IGROV1 ovarian, 98.4% with OVCAR-3 ovarian, 113% with HS 578T breast and 99.8% with NCI/ADR-RES ovarian.

`CCCCC[C@@H]1Cc2cc(O)c(C(=O)O)c3c2[C@H](C[C@]2(OC[C@@H](CC(=O)[C@@](C)(CC)C(=O)OC)[C@@H]2C)O3)O1`: the growth in the assay with SR leukemia was 105%; in the assay with RPMI-8226 leukemia it was 108%; in the assay with OVCAR-8 ovarian, 99.4%; in the assay on OVCAR-5 ovarian, 111%; in the assay with OVCAR-4 ovarian it was 104%; with SK-OV-3 ovarian it was 104%. Also, the growth with IGROV1 ovarian was 103%; with OVCAR-3 ovarian, 111%; with HS 578T breast it was 99.8%; in the assay on NCI/ADR-RES ovarian, 113%.

On to `CC(O)c1cnc(/C=C2\SC(=S)N(Cc3ccccc3)C2=O)s1` (stereo not given), for which the growth with SR leukemia is 32%; in the assay on RPMI-8226 leukemia it was 4.74% (active); in the assay with OVCAR-8 ovarian, 52.1%; with OVCAR-5 ovarian, 90.1%; with OVCAR-4 ovarian it was 101%; with SK-OV-3 ovarian, 95.7%. Moreover, the growth in the assay on IGROV1 ovarian is 94%; in the assay with OVCAR-3 ovarian, 53.2%; in the assay with HS 578T breast, 95.3%; with NCI/ADR-RES ovarian, 92.7%.

For the origin of these results see PubChem BioAssay (NCI).
